{
  "source": "PubChem BioAssay (NCATS)",
  "note": "Results filed as inconclusive are left out. Active and inactive are the calls of the source. Calls come from the whole dose curve; as a rule, active = well fitted cell-killing curve with a large enough effect; inconclusive = small, poorly fitted or top-dose-only effect, or effect the other way; inactive = flat fitted curve, though single readings scatter. % is set by controls: 0 for no effect and ±100 for the full control effect.",
  "data": [
    {"test_system": "SKOV3", "experiment": "Primary qHTS to identify gynecologic anti-cancer compounds using libraries of approved drugs and bioactive compounds (AID 1345084); note: nearly all actives have a fitted effect of over 55% in size", "details": "Gynecologic cancer cell panel viability, ATPlite luminescence, 48 h; series mostly up to 57.5 µM; activity change, negative = cytotoxicity: at the top concentration", "outline": "(§1)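 Cytotoxicity screen measuring ATP content by luciferase luminescence. Each compound is applied at five concentrations for 48 h at 37 C with 5% CO2.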", "values": [
      {"smiles": "COc1ccc2c3c1O[C@H]1C[C@@H](O)C=C[C@@]31CCN(C)C2", "activity change, negative = cytotoxicity": "2.12% (inactive)"},
      {"smiles": "O=C(OCc1cccc(O)c1O[C@@H]1O[C@H](CO)[C@@H](O)[C@H](O)[C@H]1O)C1(O)C(=O)C2C=CC1C1C=CC(=O)C(O)(C(=O)OCc3cccc(O)c3O[C@@H]3O[C@H](CO)[C@@H](O)[C@H](O)[C@H]3O)C21", "note": "(stereo partly specified)", "activity change, negative = cytotoxicity": "4.95% [at 11.6 µM] (inactive)"},
      {"smiles": "NC(=O)[C@H]1CCCCc2c1[nH]c1ccc(Cl)cc21", "activity change, negative = cytotoxicity": "4.6% [at 25.3 µM] (inactive)"},
      {"smiles": "CCOC(=O)Nc1nc2ccccc2[nH]1", "activity change, negative = cytotoxicity": "8.72% (inactive)"},
      {"smiles": "CC1CCCC2OC2C(=O)c2c(O)cc(O)cc2CC(=O)O1", "note": "(stereo unspecified)", "activity change, negative = cytotoxicity": "-5.95% (inactive)"},
      {"smiles": "Cc1c(N2C(=O)c3ccc(C(=O)O)cc3C2=O)c(=O)n(-c2ccccc2)n1C", "activity change, negative = cytotoxicity": "20.6% (inactive)"},
      {"smiles": "C[C@@H]1CC[C@]2(C(=O)O)CC[C@]3(C(=O)O)C(=CCC4[C@@]5(C)CC[C@H](O[C@@H]6O[C@@H](C)[C@H](O[C@@H]7O[C@H](CO)[C@@H](O)[C@H](O)[C@H]7O)[C@@H](O)[C@H]6O)C(C)(C)C5CC[C@]43C)C2[C@H]1C", "note": "(stereo partly specified)", "activity change, negative = cytotoxicity": "-2.69% [at 25.3 µM] (inactive)"},
      {"smiles": "COC1C2=C(COC2=O)C2(C)CCCC(C)(CO)C2C1OC(=O)c1ccccc1", "note": "(stereo unspecified)", "activity change, negative = cytotoxicity": "2.24% [at 25.3 µM] (inactive)"},
      {"smiles": "O=C(O[C@@H]1O[C@H](CO)[C@@H](O)[C@H](O)[C@H]1O)c1c(O)cc(O)cc1/C=C/c1ccccc1", "activity change, negative = cytotoxicity": "0% [at 25.3 µM] (inactive)"},
      {"smiles": "C=C1CC/C=C(/CO)C(=O)C[C@@H]2[C@@H]1CC2(C)C", "activity change, negative = cytotoxicity": "-32.4% (inactive)"},
      {"smiles": "CC1CCC2C(C)(C)C(O)CCC2(C)C12Cc1c(O)cc3c(c1O2)C(N)=NC3", "note": "(stereo unspecified)", "activity change, negative = cytotoxicity": "15.6% [at 38.5 µM] (inactive)"},
      {"smiles": "COc1cc(C(=O)OC[C@H]2O[C@H](O[C@@]3(CO)O[C@@H](CO)[C@H](O)[C@H]3O)[C@H](O)[C@@H](O)[C@@H]2O)ccc1O", "activity change, negative = cytotoxicity": "0.969% [at 25.3 µM] (inactive)"}
    ]},
    {"test_system": "Tov-21-G", "experiment": "Primary qHTS to identify gynecologic anti-cancer compounds using libraries of approved drugs and bioactive compounds (AID 1345084); note: nearly all actives have a fitted effect of over 55% in size", "details": "Gynecologic cancer cell panel viability, ATPlite luminescence, 48 h; series mostly up to 57.5 µM; activity change, negative = cytotoxicity: at the top concentration", "outline": "as §1", "values": [
      {"smiles": "CC1(C)C(=O)N2c3ccccc3[C@]3(CC(n4cnc5ccccc5c4=O)C(=O)O3)[C@H]2N1O", "note": "(stereo partly specified)", "activity change, negative = cytotoxicity": "2.21% [at 25.3 µM] (inactive)"},
      {"smiles": "CC(=O)OC[C@@]12[C@@H](OC(C)=O)C[C@@H](C)[C@](C)([C@@H]3C[C@H]4C=CO[C@H]4O3)[C@H]1CCC[C@]21CO1", "activity change, negative = cytotoxicity": "2.92% [at 25.3 µM] (inactive)"},
      {"smiles": "COC1CC(=O)C23C(=O)NC(CC(C)C)C2C(C)C(C)=CC3/C=C(\\C)CCC1O", "note": "(stereo unspecified)", "activity change, negative = cytotoxicity": "0.579% [at 25.3 µM] (inactive)"},
      {"smiles": "CC(=O)c1c(O)cc2cccc3c2c1CC(C)(O)O3", "note": "(stereo unspecified)", "activity change, negative = cytotoxicity": "-2.18% (inactive)"},
      {"smiles": "C/C=C(\\C)C(=O)O[C@@H](C)[C@H]1CC[C@]2(O)C3CCC4C[C@@H](OC5CC(OC)C(OC6CC(OC)C(OC7CC(OC)C(OC8OC(C)C(OC9OC(CO)C(O)C(O)C9O)C(OC)C8O)C(C)O7)C(C)O6)C(C)O5)CC[C@]4(C)C3[C@H](O)[C@@H](O)[C@]12C", "note": "(stereo partly specified)", "activity change, negative = cytotoxicity": "13.7% [at 6.55 µM] (inactive)"},
      {"smiles": "C/C=C/C=C/C(CC(=O)O)Nc1ccc(C=O)cc1", "note": "(stereo unspecified)", "activity change, negative = cytotoxicity": "2.42% (inactive)"},
      {"smiles": "C=C1CC[C@H]2[C@@](C)(CCC(O)[C@@]2(C)CO)[C@@H]1C/C=C(/C(=O)O)C(O)CO", "note": "(stereo partly specified)", "activity change, negative = cytotoxicity": "-0.119% [at 38.5 µM] (inactive)"},
      {"smiles": "COc1cc(C[C@H]2COC(=O)[C@@H]2Cc2ccc(O)c(OC)c2)ccc1O", "activity change, negative = cytotoxicity": "6.47% [at 38.5 µM] (inactive)"},
      {"smiles": "C#Cc1cnc2[nH]c(=O)n(C(CC)CC)c2n1", "activity change, negative = cytotoxicity": "0.633% (inactive)"},
      {"smiles": "N[C@@H](CC(=O)N1CCn2c(nnc2C(F)(F)F)C1)Cc1[nH]nc2c(F)c(F)ccc12", "activity change, negative = cytotoxicity": "5.47% (inactive)"},
      {"smiles": "CC1(C)CCC2(C(=O)OC3OC(COC4OC(CO)C(O)C(O)C4O)C(O)C(O)C3O)CCC3(C)C(=CCC4C5(C)CCC(O)C(C)(C(=O)O)C5CCC43C)C2C1O", "note": "(stereo unspecified)", "activity change, negative = cytotoxicity": "0.669% [at 11.6 µM] (inactive)"},
      {"smiles": "CC(=O)c1c(C)cc(O)cc1O[C@@H]1O[C@H](CO)[C@@H](O)[C@H](O)[C@H]1O", "activity change, negative = cytotoxicity": "2.26% [at 38.5 µM] (inactive)"},
      {"smiles": "CC1CC(O)CC(C)(C)C1(O)CCO", "note": "(stereo unspecified)", "activity change, negative = cytotoxicity": "-3.41% (inactive)"},
      {"smiles": "C(#Cc1cccc(CN2CCOCC2)c1)CCN1CCCCC1", "activity change, negative = cytotoxicity": "2.28% (inactive)"},
      {"smiles": "COC(=O)[C@]12C(=O)C(C)=C(O)[C@@]1(C)C(C)=CC1[C@@]34CC[C@@H](OC(C)=O)C(C)(C)C3[C@H](C[C@]12C)OC4=O", "note": "(stereo partly specified)", "activity change, negative = cytotoxicity": "-0.392% [at 25.3 µM] (inactive)"},
      {"smiles": "CC(=O)C1CCC2(C)C3=C(CCC12C)C1(C)CCC(=O)C(C)(C)C1CC3", "note": "(stereo unspecified)", "activity change, negative = cytotoxicity": "10.6% [at 38.5 µM] (inactive)"},
      {"smiles": "N#Cc1ccnc(N2C(=O)CC[C@H]2C(=O)N(c2cncc(F)c2)[C@H](C(=O)NC2CC(F)(F)C2)c2ccccc2Cl)c1", "activity change, negative = cytotoxicity": "0.507% (inactive)"},
      {"smiles": "CC(C)CNC(=O)/C=C/CCCCc1ccc2c(c1)OCO2", "activity change, negative = cytotoxicity": "5.93% [at 38.5 µM] (inactive)"},
      {"smiles": "O=C(c1ccccn1)c1cnn2c(-c3ccncc3)ccnc12", "activity change, negative = cytotoxicity": "-0.653% (inactive)"},
      {"smiles": "C=CC(C)(O)CC/C=C(/C)C(=O)OC1C(OC2OCC(OC3OC(CO)C(O)C(O)C3O)C(OC3OCC(O)C(OC4OC(C)C(O)C(O)C4O)C3O)C2O)COC(OC(=O)C23CCC(C)(C)CC2C2=CCC4C5(C)CCC(OC6OC(CO)C(OC7OC(CO)C(O)C(OC8OCC(O)C(O)C8O)C7O)C(O)C6O)C(C)(C)C5CCC4(C)C2(C)CC3O)C1O", "note": "(stereo unspecified)", "activity change, negative = cytotoxicity": "1.46% [at 6.55 µM] (inactive)"},
      {"smiles": "Nc1ncnc2c1ncn2[C@H]1CCCO1", "activity change, negative = cytotoxicity": "7.19% (inactive)"},
      {"smiles": "Clc1ccc2c(c1)C1=NCCN1c1c(-c3noc(C4CC4)n3)ncn1-2", "activity change, negative = cytotoxicity": "9.61% (inactive)"},
      {"smiles": "C[C@@H]1O[C@@H](O[C@H]2[C@H](O)[C@@H](C(=O)O)O[C@@H](O[C@H]3CC[C@@]4(C)C(CC[C@]5(C)C4CC=C4C6CC(C)(C)CC[C@]6(C(=O)O)CC[C@]45C)C3(C)C)[C@@H]2O[C@@H]2O[C@H](CO)[C@@H](O)[C@H](O)[C@H]2O)[C@H](O)[C@H](O)[C@H]1O", "note": "(stereo partly specified)", "activity change, negative = cytotoxicity": "0.088% [at 11.6 µM] (inactive)"},
      {"smiles": "C=CC1(C)CC(O)C2(CCC3C(C)(C(=O)O)CCCC3(C)C2=O)C1", "note": "(stereo unspecified)", "activity change, negative = cytotoxicity": "-1.86% [at 38.5 µM] (inactive)"},
      {"smiles": "C=CC(C)(O)CC/C=C(\\C)C(=O)OC1CC2(C(=O)O)CCC3(C)C(=CCC4C5(C)CCC(OC6OC(COC7OCC(O)C(O)C7O)C(O)C(OC7OCC(O)C(O)C7O)C6OC6OC(CO)C(O)C(O)C6OC6OCC(O)C(O)C6O)C(C)(C)C5CCC43C)C2CC1(C)C", "note": "(stereo unspecified)", "activity change, negative = cytotoxicity": "1.97% [at 6.55 µM] (inactive)"},
      {"smiles": "O=C(/C=C/c1ccc(O)cc1)OCC1=CC2OC(=O)C3=CO[C@@H](O[C@@H]4O[C@H](CO)[C@@H](O)[C@H](O)[C@H]4O)[C@H]1[C@@H]32", "note": "(stereo partly specified)", "activity change, negative = cytotoxicity": "-6.74% [at 25.3 µM] (inactive)"},
      {"smiles": "CC1OC(OC2C(CO)OC(OCC3OC(OC(=O)C45CCC(C)(C)CC4C4=CCC6C7(C)CCC(OC8OC(C(=O)O)C(O)C(OC9OC(CO)C(O)C(O)C9O)C8O)C(C)(C)C7CCC6(C)C4(C)CC5)C(O)C(O)C3O)C(O)C2O)C(O)C(O)C1O", "note": "(stereo unspecified)", "activity change, negative = cytotoxicity": "0.671% [at 6.55 µM] (inactive)"},
      {"smiles": "COc1ccc2c3c1O[C@H]1C[C@@H](O)C=C[C@@]31CCN(C)C2", "activity change, negative = cytotoxicity": "-0.401% (inactive)"},
      {"smiles": "O=C(OCc1cccc(O)c1O[C@@H]1O[C@H](CO)[C@@H](O)[C@H](O)[C@H]1O)C1(O)C(=O)C2C=CC1C1C=CC(=O)C(O)(C(=O)OCc3cccc(O)c3O[C@@H]3O[C@H](CO)[C@@H](O)[C@H](O)[C@H]3O)C21", "note": "(stereo partly specified)", "activity change, negative = cytotoxicity": "1.57% [at 11.6 µM] (inactive)"},
      {"smiles": "NC(=O)[C@H]1CCCCc2c1[nH]c1ccc(Cl)cc21", "activity change, negative = cytotoxicity": "5.68% [at 25.3 µM] (inactive)"},
      {"smiles": "CCOC(=O)Nc1nc2ccccc2[nH]1", "activity change, negative = cytotoxicity": "3.06% (inactive)"},
      {"smiles": "CC1CCCC2OC2C(=O)c2c(O)cc(O)cc2CC(=O)O1", "note": "(stereo unspecified)", "activity change, negative = cytotoxicity": "-0.293% (inactive)"},
      {"smiles": "Cc1c(N2C(=O)c3ccc(C(=O)O)cc3C2=O)c(=O)n(-c2ccccc2)n1C", "activity change, negative = cytotoxicity": "2.02% (inactive)"},
      {"smiles": "C[C@@H]1CC[C@]2(C(=O)O)CC[C@]3(C(=O)O)C(=CCC4[C@@]5(C)CC[C@H](O[C@@H]6O[C@@H](C)[C@H](O[C@@H]7O[C@H](CO)[C@@H](O)[C@H](O)[C@H]7O)[C@@H](O)[C@H]6O)C(C)(C)C5CC[C@]43C)C2[C@H]1C", "note": "(stereo partly specified)", "activity change, negative = cytotoxicity": "5.59% [at 25.3 µM] (inactive)"},
      {"smiles": "COC1C2=C(COC2=O)C2(C)CCCC(C)(CO)C2C1OC(=O)c1ccccc1", "note": "(stereo unspecified)", "activity change, negative = cytotoxicity": "-9.54% [at 25.3 µM] (inactive)"},
      {"smiles": "O=C(O[C@@H]1O[C@H](CO)[C@@H](O)[C@H](O)[C@H]1O)c1c(O)cc(O)cc1/C=C/c1ccccc1", "activity change, negative = cytotoxicity": "0.152% [at 25.3 µM] (inactive)"},
      {"smiles": "C=C1CC/C=C(/CO)C(=O)C[C@@H]2[C@@H]1CC2(C)C", "activity change, negative = cytotoxicity": "4.19% (inactive)"},
      {"smiles": "CC1CCC2C(C)(C)C(O)CCC2(C)C12Cc1c(O)cc3c(c1O2)C(N)=NC3", "note": "(stereo unspecified)", "activity change, negative = cytotoxicity": "3.73% [at 38.5 µM] (inactive)"},
      {"smiles": "COc1cc(C(=O)OC[C@H]2O[C@H](O[C@@]3(CO)O[C@@H](CO)[C@H](O)[C@H]3O)[C@H](O)[C@@H](O)[C@@H]2O)ccc1O", "activity change, negative = cytotoxicity": "-4.03% [at 25.3 µM] (inactive)"}
    ]}
  ]
}
